Laboratory results as given in PubChem BioAssay AID588456 (National Center for Advancing Translational Sciences (NCATS), 2011).
The whole screen tested about 390,000 compounds, of which about 55 (0.01%) were called active. Calls come from the whole dose curve; as a rule, active = well fitted inhibition curve with a large enough effect; inconclusive = small, poorly fitted or top-dose-only effect; inactive = no such curve, though single readings can be large or run the other way. Only a sample is shown.

The compounds below were run against Thioredoxin reductase 1, cytoplasmic (Rattus norvegicus) (UniProt O89049) (assay: qHTS Assay for Substrates of Mammalian Selenoprotein Thioredoxin Reductase 1 (TrxR1): qHTS). Settings: purified TrxR1 substrate turnover, NADPH consumption readout; series mostly up to 114 µM; activity change, negative = substrate turnover: at the top concentration.
Description: The selenoprotein thioredoxin reductase (TrxR; EC 1.8.1.9) is a FAD containing homodimeric pyridine nucleotide-disulfide oxidoreductase with many cellular roles. Together with NADPH and its prime substrate thioredoxin (Trx), the enzyme forms the core of the Trx system. The mammalian Trx system exerts a wide spectrum of functions including redox regulation, antioxidant defense, regulation of transcription factors as well as support of cell growth and replication. Many of these functions involve the reduction of Trx, which may subsequently reduce a number of different substrates including ribonucleotide reductase, peroxiredoxins or NFkB. Mammalian TrxR itself also has a broad substrate specificity, reducing both protein and non-protein substrates, including low molecular weight compounds such as dehydroascorbate, lipoic acid, ubiquinone, and juglone. In addition, several drugs in clinical use for anticancer treatment are indeed known to target TrxR1.
This BioAssay is a validation of an NADPH fluorescence-based, dual-purpose qHTS rTrxR1 assay designed to find potential inhibitors and substrates of rTrxR1. For this particular BioAssay, actives are potential substrate. See related BioAssay for inhibition data deposition.
NIH Molecular Libraries Probe Production Network [MLPCN]
NIH Chemical Genomics Center [NCGC]
Assay Provider: Elias Arner, Karolinska Institute
Assay protocol: 2 uL of reagents (buffer in column 4 as negative control and 90 nM rTrxR1 in columns 1-3 and 5-48) were dispensed into Greiner black solid-bottom 1,536-well assay plates, followed by 1 uL of NADPH (400 uM final concentration) to each well. The plates were centrifuged at 1000 rpm for 15 seconds and subsequently incubated for 5 min at room temperature (~22 deg C) to allow for rTrxR1 reduction. Compounds (23 nL) were then transferred via Kalypsys pin tool equipped with 1536-pin array (10 nL slotted pins, V&P Scientific, San Diego, CA). In addition, a duplicate 2-fold serial dilution of the control compounds auranofin, a known gold-based TrxR1 inhibitor, and juglone (5-hydroxy-1,4-naphthoquinone), a natural TrxR1 substrate, were pin-transferred to columns 2 and 3, respectively. After incubation for 15 min at room temperature (~22 deg C), 1 uL of selenite (400 uM final concentration) were dispensed to each well. The plate was immediately transferred to a ViewLux high-throughput CCD imager (PerkinElmer), wherein kinetic measurements of NADPH fluorescence (Ex 340 nm, Em 450 nm) were acquired (8 minute kinetic read, see Table 1). Read 1 was utilized to assess the capacity of a compound to serve as an rTrxR1 substrate, i.e. a decrease in NADPH fluorescence compared to the no-compound background is an indication of a substrate behavior for that particular compound. For inhibitory activity of a compound, delta values, computed as the difference in fluorescence intensity between the first and last reads of an 8-minute time kinetic window, were used. All reagents were diluted in an assay buffer consisting of 50 mM Tris-HCl, pH 7.5, 2 mM EDTA, and 0.01% Tween-20.
Throughout the screen, reagent bottle and all liquid lines were made light-tight to minimize reagent degradation. All screening operations were performed on a fully integrated robotic system (Kalypsys, San Diego, CA) containing one RX-130 and two RX-90 anthropomorphic robotic arms (Staubli, Duncan, SC). Library plates were screened starting from the lowest and proceeding to the highest concentration, and a 'double-pinning' step of the highest concentration was required to access higher concentrations of compounds. Vehicle-only plates, with DMSO being pin-transferred to the columns 5-48, were inserted uniformly at the beginning and the end of each library in order to monitor and record any shifts in the background, which can be affected by reagent dispensers or loss in enzyme activity over time. […]
% is set by controls: 0 for no effect and ±100 for the full control effect.
Note: nearly all actives have a fitted effect of over 50% in size.

Thioredoxin reductase 1, cytoplasmic (Rattus norvegicus), sequence (O89049 whole entry, looked up): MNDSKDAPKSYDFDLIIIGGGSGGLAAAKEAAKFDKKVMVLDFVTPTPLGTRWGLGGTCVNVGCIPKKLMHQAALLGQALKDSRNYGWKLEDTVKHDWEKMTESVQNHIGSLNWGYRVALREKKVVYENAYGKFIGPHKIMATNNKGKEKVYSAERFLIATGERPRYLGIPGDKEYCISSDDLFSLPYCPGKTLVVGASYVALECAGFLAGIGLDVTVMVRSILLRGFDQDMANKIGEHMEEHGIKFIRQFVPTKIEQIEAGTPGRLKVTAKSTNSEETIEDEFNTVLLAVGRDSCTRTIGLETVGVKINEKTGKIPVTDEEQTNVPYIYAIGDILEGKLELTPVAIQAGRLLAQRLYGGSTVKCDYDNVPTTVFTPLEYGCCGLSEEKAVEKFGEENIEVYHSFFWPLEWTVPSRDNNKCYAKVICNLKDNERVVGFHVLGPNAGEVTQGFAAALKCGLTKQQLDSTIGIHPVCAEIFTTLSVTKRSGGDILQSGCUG

Activity change, negative = substrate turnover, inactive:
Nc1ccc(/C=C/c2ccnc3ccccc23)c([N+](=O)[O-])c1 7.22% [at 0.0914 µM], O=C(CCCn1c(=O)c2cccn2c2cccnc21)NCc1ccc(F)cc1 11.5%, Cc1ccc(S(=O)(=O)N2CCN(c3nc(-n4cnc5ccccc54)nc4ccccc34)CC2)cc1 21.2%, CSc1n[nH]c(-c2ccco2)n1 -1.88%, CN(C)c1ccc(/C=C2\C=Cc3ccccc32)cc1Br -5.98%, O=C(Nc1ccc2nc(SCCOc3ccccc3)sc2c1)c1ccco1 1.62%, Cn1nnnc1SCCCNCc1cccc(OCc2ccc(Cl)cc2)c1 1.64%, COc1ccc(/C=C/c2ccccn2)cc1OC 10.2%, Cc1csc(NCC(=O)c2c[nH]c3ccccc23)n1 2.82%, Nc1nc(N)c(N=O)c(N)n1 -7.44%, OC(CBr)C[n+]1cccc2cc(Br)ccc21 (stereo unspecified) -10.1%, O=C(c1cnn2c1NC(=C1CC1)C=C2C(F)F)N1CCc2ccccc2C1 -0.0564%, Cc1cccc(CN2Cc3cccc4c3[C@H](C=CC4)CC2=S)c1 0.496%, Cc1cc[n+](C2CCCCC2)cc1 7.57%, COc1cccc(Nc2nc3ccccc3c3nncn23)c1 4.82%, CC(NC(=O)c1cc(Sc2ccc(F)cc2F)nc2ccccc12)c1ccccc1 (stereo unspecified) -8.64% [at 57.1 µM], Cc1ccc2cccc(NC(=O)c3ccc(OC(C)C)cc3)c2n1 -3.98%, CCc1ccc(Sc2cc(C(=O)NCCCOC(C)C)c3ccccc3n2)cc1 -2.53% [at 57.1 µM], Nc1ncnc2c1c(I)cn2[C@@H]1C[C@H](N)[C@@H](O)[C@H]1O 9.12% [at 57.1 µM], Cc1ccc(NC(=O)c2cc3cc(C)ccc3n2C)cc1 39.4%, O=C1COc2ccc(-c3csc(-c4ccc(Cl)cc4)n3)cc2N1 2.22%, CC(C)(C)c1ccc(C(=O)C[n+]2cccc3cc(Cl)ccc32)cc1 -5.71%, OC(Cc1ccc2ccccc2n1)c1ccc(Cl)c(Cl)c1 (stereo unspecified) 8.06%, CO[C@H]1O[C@@H]2O[C@@]3(C)CC[C@@H]4[C@@H](C)CC[C@@H]([C@H]1C)[C@@]24OO3 0.883%, CCOC(=O)c1cc(-c2ccccc2)n(-c2cccc(C(=O)Nc3cc(OC)cc(OC)c3)c2)c1C 3.42% [at 57.1 µM], CCOC(=O)c1c(C)[nH]c(CCC(=O)Nc2ccc(OC)c(OC)c2)c1C -1.04% [at 57.1 µM], CCc1ccccc1NC(=O)Cn1c(=O)n(-c2cccc(C)c2)c(=O)c2c1c1cc(OC)ccc1n2C 9.12%, CN(CCC#N)c1ccc(C=O)cc1 -11.2%, COc1ccccc1N1CCN(C2C(=O)c3ccccc3N2C(C)=O)CC1 (stereo unspecified) 1.92% [at 57.1 µM], CCOc1ccc(NC(=O)C(CC(C)C)N2Cc3ccccc3C2=O)cc1 (stereo unspecified) -4.22%, CN(C)CCCn1c(-c2ccc(Cl)cc2)csc1=Nc1ccccc1 -1.54% [at 57.1 µM], CC1(C)CCc2cc(S(=O)(=O)N3CCN(c4nc(-c5cccs5)nc5ccccc45)CC3)ccc2O1 2.89%, C=C1C=C(C)n2ncc(C(=O)Nc3ccccc3O)c2N1 1.54%, COC(=O)C1=C(C(=O)OC)[C@@H]2N(Cc3ccccc3)c3ccccc3[C@@]23C[C@@H](C(=O)OC)N(S(=O)(=O)c2ccc(C(F)(F)F)cc2)C3=N1 -10.9%, CCOc1ccc(N2CC(C)Cn3c2nc2c3c(=O)n(Cc3c(F)cccc3Cl)c(=O)n2C)cc1 (stereo unspecified) -1.89%, C=C1C=C(C(F)F)n2ncc(C(=O)NCCc3ccccc3OC)c2N1 -2.11%, Cc1ccc(NC(=O)C(Cc2ccccc2)NS(=O)(=O)c2ccc3c(c2)oc(=O)n3C)cc1C (stereo unspecified) -0.578%, CCOc1ccc(Nc2ncnc3scc(-c4ccc(OC)cc4)c23)cc1 3.1% [at 57.1 µM], COc1cccc(CNCCSc2nnnn2C)c1OCc1ccccc1Cl 8.42% [at 11.4 µM], Cc1ccc(Cn2cnc3c(cnn3C(C)(C)C)c2=O)c(F)c1 1.87%, COc1cc(C(=O)Nc2ccc(OCc3cc(=O)n4ccc(C)cc4n3)cc2)cc(OC)c1OC 8.56% [at 57.1 µM], CC1CCCN(c2nc3c(S(=O)(=O)c4ccc(C(C)C)cc4)nnn3c3ccsc23)C1 (stereo unspecified) 29.8%, Cc1[nH]c2ccccc2c1C(=O)C(=O)N(C)c1ccccc1 1.64%, CN(CC(=O)Nc1ccccc1F)S(=O)(=O)c1ccc2c(c1)c(=O)n(C)c(=O)n2C 7.12%, COc1ccccc1CNC(=O)C(=O)NCC(c1ccco1)S(=O)(=O)c1ccc(F)cc1 (stereo unspecified) -4.27% [at 57.1 µM], CCOc1ccccc1CNC(=O)C1CCCN(S(=O)(=O)c2ccc3c(ccn3C)c2)C1 (stereo unspecified) 6.22% [at 57.1 µM], CN(Cc1ccccc1)c1ccc(/C=C/c2ccnc3ccccc23)cc1 -8.75%, Oc1ccccc1-c1nc(/C=C/c2ccc(F)cc2)no1 6.31%, CC(C)Cn1c(-c2ccc(S(=O)(=O)N3CCOCC3)cc2)csc1=Nc1cc(Cl)ccc1Cl 3.11%, COc1cc(OC)c(OC)cc1/C=C1\C=Cc2ccccc21 6.44% [at 0.0914 µM], Cc1cccc(C(=O)N2CCc3cc(CNC(=O)Cc4ccc(F)cc4)ccc32)c1 -5.32% [at 57.1 µM], Cc1nnc(SCC(=O)NCc2ccccc2Cl)c2nn(-c3ccccc3)c(C)c12 -2.94%, Brc1cccc[n+]1Cc1cccc(C[n+]2ccccc2Br)c1 -9.86%, COc1cc2[nH]c(=O)n(Cc3ccc(C(=O)NCc4ccc(C)cc4)cc3)c(=O)c2cc1OC 3.98% [at 2.29 µM], CN(C)c1ccc(/C=N\Nc2ccc([N+](=O)[O-])cc2[N+](=O)[O-])cc1Cl -5.6%, COc1cc2nc(Cl)nc(NC3CC3)c2cc1OC -7.58%, Cc1nnc(C)n1-c1ccc(C(=O)Nc2cccc(Br)c2)cc1 0.591% [at 57.1 µM], Cc1ccc(C=O)cc1Cl 7.59%, Cc1ccc(-c2nnc3ccc(SCC(N)=O)nn23)cc1 11.6%, CN(C)c1ccc(C=Nc2ccc(/C=C/c3ccnc4ccccc34)cc2)cc1 -26.7%, Cc1nnc(NCc2ccccc2)c2c1nnn2Cc1ccc(F)cc1 -11.2%, CN(C)c1ccc(/C=C/c2sc3ccccc3[n+]2CCCCBr)cc1 -1.1%, CC(C)(C(=O)NO)c1ccccc1 7.41%, O=C1O/C(=C\c2ccc(O)cc2)C(O)=C1c1ccc(O)cc1 -5.92%, NC1CCN(O)C1=O (stereo unspecified) 6.14% [at 57.1 µM], C=COC(=O)N1CCN(/[N+]([O-])=N/Oc2ccc([N+](=O)[O-])cc2[N+](=O)[O-])CC1 10.5% [at 0.457 µM]
